A selection: hits, their analogues and other compounds. The true share with any hit is near 12%.
AmpC inh no detg: qHTS Inhibitors of AmpC Beta-Lactamase (assay without detergent); P00811; AmpC nitrocefin hydrolysis, absorbance 480 nm, 0.0001% Triton; Potency, µM (doses to about 57.1 µM), usual class: inhibitors; 330,000 compounds, 0.52% hits; note: nearly all actives have a fitted effect of over 20% in size
Target sequence (P00811 whole entry, looked up): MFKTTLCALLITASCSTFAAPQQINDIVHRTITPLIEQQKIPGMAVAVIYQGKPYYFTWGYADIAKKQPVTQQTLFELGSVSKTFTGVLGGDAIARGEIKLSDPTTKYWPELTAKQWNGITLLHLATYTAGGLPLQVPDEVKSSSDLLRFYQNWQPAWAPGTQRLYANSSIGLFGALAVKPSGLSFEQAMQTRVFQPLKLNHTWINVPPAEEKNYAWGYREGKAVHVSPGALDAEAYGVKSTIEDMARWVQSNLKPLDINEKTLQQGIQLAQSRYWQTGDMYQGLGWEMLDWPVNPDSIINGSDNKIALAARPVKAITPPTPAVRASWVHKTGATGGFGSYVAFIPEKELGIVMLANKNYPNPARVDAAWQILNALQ
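AmpC (5.3 nM in the dispensed reagent) in 20 mM phosphate pH 7.0 with 0.01% (detergent screen) or 0.0001% Triton X-100 was preincubated with compounds for 15 min at room temperature. Nitrocefin was then added from an 800 uM solution, and hydrolysis was followed at 480 nm.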
Sm TGR inh: qHTS Assay for the Inhibitors of Schistosoma Mansoni Peroxiredoxins; Schistosoma mansoni thioredoxin glutathione reductase (TGR), Q962Y6; purified TGR, DTNB reduction, TNB absorbance 405 nm; Potency, µM (top dose mostly 114 µM), most hits filed as inhibitors; 360,000 compounds, 3% hits; note: nearly all actives have a fitted effect of over 60% in size
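First, TGR (20 nM dispensed) and NADPH were mixed with compound. Second, a 15 min room-temperature incubation followed. Third, further NADPH and then DTNB were added to start the reaction. Finally, TNB absorbance was monitored kinetically.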
Pf growth 48h: Primary qHTS for delayed death inhibitors of the malarial parasite plastid, 48 hour incubation; P. falciparum luciferase growth in erythrocytes, 48 h; Potency, µM (doses to about 28.7 µM), actives largely listed as inhibitors; 310,000 compounds, 5.9% hits
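Growth was read as firefly luciferase luminescence after a 48 h, 37 C, 5% CO2 exposure of compounds to reporter-bearing P. falciparum cultures (0.1% parasitemia, 2% hematocrit final) in Albumax-supplemented RPMI 1640.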
AmpC detergent: qHTS Inhibitors of AmpC Beta-Lactamase (assay with detergent); Potency, µM (titrated, usually from 114 µM), actives largely listed as inhibitors; 370,000 compounds, 0.041% hits; P00811; AID 485294, 2010; AmpC hydrolysis of nitrocefin, absorbance 480 nm, 0.01% Triton; note: nearly all actives have a fitted effect of over 25% in size
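20 mM phosphate pH 7.0 + 0.01% (detergent screen) or 0.0001% Triton X-100; 5.3 nM AmpC reagent; cpd preinc 15 min RT; nitrocefin (800 uM stock) to start; A480 q20 s × 4 min; Activity was normalised to no-enzyme and no-compound control wells.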
Pf growth 96h: Primary qHTS for delayed death inhibitors of the malarial parasite plastid, 96 hour incubation; P. falciparum luciferase reporter growth, 96 h; Potency, µM (highest dose often 28.7 µM), hits mostly inhibitors; 320,000 compounds, 6.9% hits; AID 504834, 2011
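Two-generation exposure (96 h) targets delayed-death phenotype. Reporter parasites carrying integrated firefly luciferase, in red cells at 2% hematocrit and 0.05% parasitemia final, kept at 37 C, 5% CO2; luminescence loss indicates inhibition.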
SARS PLP yeast: qHTS of Yeast-based Assay for SARS-CoV PLP; S. cerevisiae expressing SARS-CoV PLpro, growth rescue; Potency, µM (top dose mostly 32.9 µM), most hits filed as activators; 330,000 compounds, 0.19% hits; calls by dose curve; note: nearly all actives have a fitted effect of over 55% in size
Hits are given with their value; 0 = inactive; ? = inconclusive; - = no result given; [ ] = another dose, or the depositor's remark. Unless noted, calls come from the whole dose curve; as a rule, active = well fitted curve in the direction sought with a large enough effect; inconclusive = small, poorly fitted or top-dose-only effect, or another doubt; inactive = no such curve, though single readings can be large; an effect the other way counts as inactive or inconclusive.

SMILES | AmpC inh no detg | Sm TGR inh | Pf growth 48h | AmpC detergent | Pf growth 96h | SARS PLP yeast
CCOC(=O)c1c(-c2ccc(C)cc2C)csc1NC(=O)c1ccccc1Cl | - | 0 | - | 0 | - | -
Cc1ccc(-n2c(CCC(=O)O)ccc2-c2cccs2)cc1 | 0 | 13µM | 0 | 0 | - | 0
COc1ccccc1N(CC(=O)NCCSc1ccccn1)S(=O)(=O)c1ccccc1 | 0 | 0 | ? | 0 | 0 | 0
COc1ccccc1N(CC(=O)NCCSCc1ccc(Cl)cc1)S(C)(=O)=O | 0 | 0 | 0[0.00184 µM] | 0 | ? | 0
CN1CCN(C(=O)c2ccccc2NC(=O)c2ccc(C(C)(C)C)cc2)CC1 | 0 | 0 | 0 | 0 | ? | 0
COCC(=O)Nc1nc2n(n1)C(c1ccccc1Cl)CC(c1ccc(OC)cc1)N2 (centres undefined) | 0 | 40µM | 0 | 0 | - | 0
Cc1sc2nc(CN3CCOCC3)nc(NS(=O)(=O)c3ccccc3)c2c1C | 0 | 0 | 0 | 0 | - | 0
COc1ccc(N(C(=O)COc2ccc(Br)cc2)S(=O)(=O)c2ccc(C)cc2)cc1 | - | 0 | - | 0 | - | -
CCc1ccc(NC(=O)CSc2nc3ccsc3c(=O)n2CCC(=O)O)cc1 | 0 | 0 | 0 | 0 | 7.4µM | 0
CSc1cccc(NC(=O)c2c(Cl)cnn2C)c1 | - | 0 | 0 | 0 | 0 | -
CCc1c(-c2ccccc2)nc2ccccc2c1C(=O)NCc1ccc(C)cc1 | - | 0 | - | 0 | - | -
CCOc1ccc(/C=N/NC(=O)c2ccc(O)cc2)cc1CN1CC2CC(C1)c1cccc(=O)n1C2 (centres undefined) | 0 | 0 | ? | 0 | ? | ?
CCOc1cc(C2c3c(-c4ccccc4)n[nH]c3C(=O)N2c2ccc(C(=O)O)cc2)ccc1O (centres undefined) | 0 | 25µM | 0 | 0 | 0 | 0
Cc1ccc(NC(=O)CN2C(=O)CCc3ccccc32)cc1C | - | 0 | - | 0 | - | -
CC(=O)Nc1ccc(NC(=O)c2cc(C3CC3)nc3c2cnn3C(C)C)cc1 | 0 | 0 | ? | 0 | 0 | 0
O=S(=O)(c1ccc2ccccc2c1)N1CCN(c2ccc(O)cc2)CC1 | 10µM | - | - | - | - | 0
CC(C)Cn1cnc2c(c(-c3ccccc3)c(-c3ccccc3)n2Cc2ccco2)c1=N | 0 | 0 | - | 0 | 2.1µM | 0
c1coc(CNc2nc(N3CCCCC3)nc3ccccc23)c1 | 0 | ? | 6.6µM | 0 | - | 0
O=C(N/N=C\c1ccccc1OCc1ccccc1)c1ccco1 | 0 | 0 | 8.28µM | 0 | ? | 0
COC(=O)c1ccc(Oc2cc(C)nc(NCc3ccccc3)n2)cc1 | 0 | 0 | ? | 0 | 10µM | 0
Cc1ccc(N/N=C/c2ccncc2)cc1 | 0 | 50µM | ? | 0 | ? | 0
O=C(CNc1cccc(C(F)(F)F)c1)Nc1cccc(S(=O)(=O)N2CCCC2)c1 | 0 | 0 | ? | 0 | ? | 0
CSCCC1C(C#N)=C(N)Oc2n[nH]c(-c3cccs3)c21 (centres undefined) | 0 | 13µM | 0 | 0 | ? | 0
CCOc1ccc(N2C(=O)NC(=O)/C(=C\c3cc(OC)c(OC)cc3[N+](=O)[O-])C2=O)cc1 | 0 | ? | 0 | 0 | 0 | 0
CC(=O)Nc1ccc(NC(=O)C(C)OC(=O)CNS(=O)(=O)c2cccc(Cl)c2)cc1 (centres undefined) | 0 | 0 | 0 | 0 | 0 | 0
SMILES | AmpC inh no detg | Sm TGR inh | Pf growth 48h | AmpC detergent | Pf growth 96h | SARS PLP yeast
CCOC(=O)C1CCCN(C(=O)c2cc(S(=O)(=O)N3CCCCC3)ccc2Cl)C1 (centres undefined) | 0 | 0 | ? | 0 | 10µM | 0
CN(C)c1ccc(NC(=O)/C=C/c2ccccc2Cl)cc1 | 2.5µM | 0 | ? | ? | ? | 0
Cc1cccc(C(=O)Oc2ccc(/C=N/NC(=O)c3ccccc3O)cc2)c1 | 0 | 0 | ? | 0 | 0 | 0
COCC(C)n1c(SCC(=O)NC(=O)Cc2ccccc2)nc2ccccc2c1=O (centres undefined) | 0 | 0 | 0 | 0 | 0 | 0
COc1cccc(CN(C(=O)c2cc3ccccc3oc2=O)C2CCS(=O)(=O)C2)c1 (centres undefined) | 0 | 0 | 0 | 0 | 6.6µM | 0
OCC1OC(O)C(O)C(O)C1O (centres undefined) | - | - | 0 | - | ? | -
COc1cccc(C(=O)O/N=C(\N)Cc2ccc(Cl)cc2)c1 | 0 | 0 | 10µM | ? | 0 | 0
CC1Sc2ccc(S(=O)(=O)N3CCC(C(=O)N(C)Cc4ccccc4)CC3)cc2NC1=O (centres undefined) | 0 | 0 | 9.3µM | 0 | 5.9µM | 0
CC1CCc2sc(C(=O)OCC(=O)NC(C)C)cc2C1 (centres undefined) | 0 | 0 | 0 | 0 | 0 | 0
CSc1nc(C)c(Oc2ccccc2)c(=O)n1C | 0 | 0 | 0 | 0 | 0 | 0
O=C(Nc1ccccc1)Nc1ccc2nnsc2c1 | 0 | 0 | 0 | 0 | ? | 0
CC1(C)CC2CC(C)(CN2/C=C2/CCCCC2=O)C1 (centres undefined) | 0 | 35.5µM | ? | 0 | 0 | 0
Cc1ccc(Cl)cc1N1CCN(C(=O)c2ccc3c(c2)N(Cc2ccc(F)cc2)CCS3)CC1 | - | 0 | - | 0 | - | -
COc1ccccc1CNC(=O)CCCn1c(=O)c2ccccc2n(Cc2ccc(F)cc2)c1=O | - | 0 | - | 0 | - | -
Cc1ccc(NC(=O)CNc2cccc(S(=O)(=O)N3CCCC3)c2)cc1F | 0 | 0 | 9.3µM | 0 | 5.2µM | 0
Cc1nc(=O)c(-c2ccccc2)c(C)n1-c1ccc(C(=O)O)cc1 | 0 | 0 | 0 | 0 | 1.65µM | ?
CCOc1ccc(CCNC(=O)COC(=O)CCc2cc(OC)c(OC)c(OC)c2)cc1OCC | 0 | 0 | 13µM | ? | ? | 0
COc1ccc2[nH]c(=O)c(C(c3nnnn3C3CCCC3)N3CCN(Cc4ccc5c(c4)OCO5)CC3)cc2c1 (centres undefined) | 0 | 0 | 12µM | 0 | ? | 0
CCCCC(c1nnnn1CC1CCCO1)N1CCN(c2ccccc2)CC1 (centres undefined) | 0 | 0 | 0 | 0 | 0 | 0
CCC1C(=O)NCCN1Cc1nc(-c2ccc(C)s2)oc1C (centres undefined) | 0 | 40µM | 0 | 0 | ? | 0
O=C(Nc1cccc(Cl)c1)Nc1nnc(CC2=CCCCC2)s1 | ? | 0 | 15µM | 0 | ? | 0
Cc1ccc(C)c(OCCn2cc(/C=C(\C#N)C(=O)NCc3cccs3)c3ccccc32)c1 | 0 | 0 | 4.7µM | 0 | 3.3µM | 0
CCc1ccccc1N1C(=O)N(C)c2ccccc2S1(=O)=O | - | 0 | - | 0 | - | -
Cc1ccc(C2=Nc3ccccc3N(C(=O)c3ccccc3)C(C)C2)cc1 (centres undefined) | 0 | 0 | ? | ? | 12µM | 0
Cc1cccc(C)c1OCC(O)CN(Cc1ccccc1O)C1CCCCC1 (centres undefined) | 0 | 0 | 0.26µM | 0 | 0.26µM | 0

Screening data (PubChem BioAssay)
